Data published in PubChem BioAssay (NCI).
Compounds without any hit were thinned out: in the full panel of roughly 83,000, 20% have a hit.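 How to read the values: 0–100, growth inhibition (40 = 60% inhibited); 0, no net growth; -100 to 0, cell death (-40 = 40% of starting cells died; -100 = all dead).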 Active and inactive are the calls of the source. The calls were made as follows: active = growth percent below 10; inactive = the rest.

These molecules were tested on SF-539 CNS (assay: NCI-60 one-dose screen, 48 h (100 = growth as untreated, 0 = no growth, -100 = all killed)). Conditions: 10 µM unless noted.

SMILES	growth
Cn1ccnc1C(=O)/C=C/c1ccc(CC(=O)Nc2ccccc2)cc1	-18.5% (active)
CC(C)CSc1nc(N)nc2c1ncn2C1OC(CO)C(O)C1O (centres undefined)	94.7% (inactive)
Cc1cc(N[C@@H]2CCC[C@H](Nc3ccnc4cc(Cl)ccc34)C2)nc(N2CCCCCC2)n1	-93% (active)
CC(C)(CCCN=C(N)Nc1ccc(Cl)cc1)c1ccc(F)cc1	76.1% (inactive)
COc1ccc(-c2nc(SCC(=O)Nc3ccc(C(=O)/C=C/c4ccc(Cl)cc4)cc3)[nH]c(=O)c2C#N)cc1	85.8% (inactive)
FC(F)(F)Oc1ccc2nc3nc4ccc[nH]c4cc3c2c1	84.8% (inactive)
CCOC(=O)C(C)(C#N)C1C=CCCC1 (centres undefined)	91.8% (inactive)
O=C1/C(=C/c2ccc(OCCCOc3ccc(Cl)cc3)cc2)N=C2SCCCN12	97% (inactive)
COc1cc(-c2nn(-c3ccc(C)cc3)cc2C(=O)O)ccc1O	101% (inactive)
CC(=O)c1cc2c(N)c(C(=O)Nc3cccc(F)c3C)sc2nc1C	93.5% (inactive)
COc1ccc(C2C(C#N)=C(N)Oc3n[nH]c(-c4cccs4)c32)cc1I (centres undefined)	85.6% (inactive)
CC(=O)c1cc(C(=O)c2ccc3c(c2)Sc2ccccc2N3)n2ccccc12	-38.3% (active)
CCOC(=O)c1c(C(=O)OCC)c2cc(-c3ccn4c(C(=O)c5ccccc5)c(C(=O)OCC)c(C(=O)OCC)c4c3)ccn2c1C(=O)c1ccccc1	89.9% (inactive)
Cc1cc(N2CCCC2)nc(NC2CCCC(Nc3ccnc4cc(Cl)ccc34)C2)n1 (centres undefined)	-92.5% (active)
COc1ccc2c(c1)CC/C(=C\c1cncc(Br)c1)C2=O	93.2% (inactive)
CCc1nc(N)nc(N)c1C#CC(C)c1ccc(-c2ccncc2)cc1Cl (centres undefined)	4.42% (active)
CC(=O)O[C@H]1C(=O)[C@@]2(C)[C@H]([C@H](OC(=O)c3ccccc3)[C@]3(O)C[C@H](OC(=O)[C@H](OC(=O)CCC(=O)OC4CCC(S/N=C(N)/N=C(\N)N(C)C)CC4)[C@@H](NC(=O)c4ccccc4)c4ccccc4)C(C)=C1C3(C)C)[C@]1(OC(C)=O)CO[C@@H]1C[C@@H]2O (some centres undefined)	-19.7% (active)
CCNC(=O)Oc1ccc(/C(=C(\C)c2ccc(Cl)cc2)c2ccc(OCCN3CCCCC3)cc2)cc1	47.8% (inactive)
CCOc1ccc(C(C)=O)cc1NC(=O)c1cccc(-c2nnn(CC)n2)c1	-16.7% (active)
CC/C=C\C[C@H]1C/C=C2/C(=O)C=C[C@H]2C/C=C\CCCC(=O)O1	14.7% (inactive)
COc1cccc2c1C(=O)c1c(O)c3c(c(O)c1C2=O)C[C@](O)(C(=O)CO)C[C@H]3O[C@@H]1C[C@@H](NC(=O)CCCCCN(C)C2(c3ccc(F)cc3)CC3CCC2C3)[C@H](O)[C@@H](C)O1 (some centres undefined)	-82.9% (active)
O=C(CN1CCCCC1)Nc1ccc2oc(=O)ccc2c1	129% (inactive)
COc1cc(C)c(C2C(C#N)=C(N)Oc3n[nH]c(-c4cccs4)c32)cc1C(C)C (centres undefined)	104% (inactive)
CCNC(=O)Oc1ccc(/C(=C(\C)c2ccc(Cl)cc2)c2ccc(OCCN(CC)CC)cc2)cc1	58.2% (inactive)
